Test [1] in a line: NCI Yeast Anticancer Drug Screen. Data for the rad50 strain (AID 155).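 Note: 0% = growth of vehicle-only cultures of the same strain.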 To be noted: S. cerevisiae rad50 strain growth inhibition; at 50.0 µM; active compounds read high. An outline of the steps: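 Genetically altered yeast (DNA repair pathway); compound treatment; growth inhibition vs vehicle ctrl.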
Test [2] can be described thus: NCI Yeast Anticancer Drug Screen. Data for the mec2-1 strain (AID 157). The following applies: S. cerevisiae mec2-1 strain, at 50.0 µM, active compounds read high. An outline of the steps: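 Compounds were applied to mec2-1 yeast cells. Their growth was then compared with that of vehicle-treated cultures to give growth inhibition.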
The nature of test [3]: NCI Yeast Anticancer Drug Screen. Data for the sgs1 mgt1 strain (AID 161).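 Note: 0% = growth of cultures given vehicle only.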 The following applies: S. cerevisiae sgs1 mgt1 strain, at 50.0 µM, active compounds read high. An outline of the steps: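 Yeast cells carrying a defined DNA-repair defect were exposed to test compounds. Growth inhibition was measured relative to vehicle-treated controls.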
Test [4] is described as follows: NCI Yeast Anticancer Drug Screen. Data for the cln2 rad14 strain (AID 165).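 Note: 0% = growth equal to vehicle treated cultures.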 To be noted: S. cerevisiae cln2 rad14 strain, at 50.0 µM, active compounds read high. The method in brief: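 Strain: cln2 rad14 yeast, altered in cell cycle control and DNA damage repair. Read-out: growth inhibition vs vehicle.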
Test [5] can be described thus: NCI Yeast Anticancer Drug Screen. Data for the bub3 strain (AID 167). To be noted: S. cerevisiae bub3 mutant strain, at 50.0 µM, active compounds read high. The method in brief: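 Yeast carrying a defined mutation is treated with each compound, and growth is compared with that of vehicle-exposed cells to give inhibition.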
Test [6] is described as follows: NCI Yeast Anticancer Drug Screen. Data for the mlh1 rad18 strain (AID 175). The following applies: S. cerevisiae mlh1 rad18 strain growth inhibition; at 50.0 µM; active compounds read high. The method in brief:
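A repair-deficient yeast strain is exposed to test compound, and growth is scored relative to vehicle-treated controls.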

The panel holds about 79,000 compounds, 15% with a hit somewhere; the sample as a whole holds those more often. Unmarked numbers belong to inactive results. Active and inactive are the calls of the source. Cut-off read from the data, not from the text of the source: active = growth inhibition above about 70%; inactive = the rest.

For the compound `Nc1ncnc2c1ncn2C1OC(CSCc2ccc(Cl)cc2)C(O)C1O` (stereo unspecified), the growth inhibition in test [1] was 26.6%; in test [2], 10.8%; in test [3] it was 15.4%; in test [4], 10.6%; in test [5] it was 58.7%; in test [6] it was 22.2%.
In the case of `Cc1cc2c(cc1Cl)SC(NNc1ccc([N+](=O)[O-])cc1)=NS2(=O)=O`, the growth inhibition in test [1] was 34.6%; in test [2], 2.4%; in test [3] it was 4.6%; in test [4], -7.85%; in test [5], -19.6%; in test [6], 26.9%.
With `Nc1ccc2c(c1)Cc1c-2cc(Br)c(N)c1Br`, the growth inhibition in test [1] is 4.95%; in test [2], -6.85%; in test [3] it was 9.5%; in test [4], -39.2%; in test [5] it was 1.9%; in test [6], -6.75%.
Turning to `FCCN(CCF)Cc1ccc2c(c1)OCO2`, the growth inhibition in test [1] is -4.8%; in test [2], -12.3%; in test [3], 2.05%; in test [4], -63.1%; in test [5], -3.1%; in test [6], -7.4%.
For `CC1(C)C2CCC3CC(CCC#N)CCC3C21C#N` (stereo unspecified), the growth inhibition in test [1] was -32.2%; in test [2], -11.2%; in test [3], -8.8%; in test [4] it was -34.5%; in test [5] it was -37.8%; in test [6] it was -23.1%.
As to `CC1c2c(cc(=O)n(C)c2O)C(=O)N1C` (stereo unspecified), the growth inhibition in test [1] was 2.15%; in test [2] it was 0.7%; in test [3] it was -7.85%; in test [4] it was -6.2%; in test [5] it was -9%; in test [6] it was -2.85%.
For `CNC(=S)NNc1ncnc2c1ncn2-c1ccc(C)cc1`, the growth inhibition in test [1] was -30.4%; in test [2], 6.3%; in test [3], 5.45%; in test [4] it was 29.7%; in test [5], 11.4%; in test [6], 4.25%.
`NNC(=O)c1ccc2ccccc2c1O`: the growth inhibition in test [1] is 17.4%; in test [2] it was 14.8%; in test [3], 17.1%; in test [4], 0.05%; in test [5], 22.1%; in test [6] it was 49%.
As to `CCCCCC(=O)Oc1c(C(C)CC)cc([N+](=O)[O-])cc1[N+](=O)[O-]` (stereo unspecified), the growth inhibition is 97.5% (active) in test [1]; 97% (active) in test [2]; 98.5% (active) in test [3]; 97.7% (active) in test [4]; 97.3% (active) in test [5]; 98.2% (active) in test [6].
As for `CCc1ccccc1O`, the growth inhibition in test [1] was 6.1%; in test [2], -7.6%; in test [3] it was 3.3%; in test [4], -25%; in test [5], -11.7%; in test [6] it was 1.4%.
As for `COc1ccc(/C=C2\NC(=O)NC2=O)cc1Br`, the growth inhibition was 11.8% in test [1]; 10.4% in test [2]; 2.65% in test [3]; 7% in test [4]; 9.1% in test [5]; 8.5% in test [6].
In the case of `O=C(O)C#Cc1ccccc1`, the growth inhibition was 25.7% in test [1]; -27.9% in test [2]; -1.8% in test [3]; 2.6% in test [4]; -23.2% in test [5]; 0.3% in test [6].
Turning to `CCCOC(=O)CNC(=O)OC(C)(C)C`, the growth inhibition is 17.6% in test [1]; 14.8% in test [2]; 1.15% in test [3]; 0.55% in test [4]; -4.95% in test [5]; -4.35% in test [6].
Regarding `Nc1nc(-c2ccc(-c3ccccc3)cc2)cc(=O)[nH]1`, the growth inhibition in test [1] was 0.25%; in test [2] it was 27.6%; in test [3], -4.8%; in test [4] it was -8.25%; in test [5], 7.5%; in test [6], -25.8%.
In the case of `Cc1ccc(N=Cc2cccs2)c(Br)c1`, the growth inhibition in test [1] is -5.7%; in test [2] it was -20.1%; in test [3], -0.2%; in test [4] it was 6.4%; in test [5] it was -0.95%; in test [6], 5.95%.
As to `N#CC1C(C#N)C2CCC1C1N=NN(c3ccccc3)C21` (stereo unspecified), the growth inhibition in test [1] was -16.4%; in test [2], -12.1%; in test [3] it was -10.8%; in test [4], -19.1%; in test [5], 17.9%; in test [6] it was -28.6%.
Consider `CC1=COCCO1`, for which the growth inhibition in test [1] was -9.9%; in test [2] it was -9.35%; in test [3] it was -9.35%; in test [4], 6.85%; in test [5], 12.7%; in test [6], 0.5%.
For `CC1=COC(=O)c2ccccc2N1`, the growth inhibition in test [1] was 15.3%; in test [2] it was 1.65%; in test [3] it was -7.1%; in test [4] it was 14.6%; in test [5], 6.05%; in test [6], 6%.
On to `CCOC(=O)C(Cc1ccc(OC)c(C)c1)(NC(C)=O)C(=O)OCC`, for which the growth inhibition in test [1] was -0.3%; in test [2], 5.1%; in test [3], -3.45%; in test [4], -14.2%; in test [5] it was 3.85%; in test [6], 6.4%.
Turning to `NC(=O)CCN(CCC(N)=O)c1ccc2c(c1)C(=O)c1ccccc1-2`, the growth inhibition in test [1] is -7.3%; in test [2], -6.05%; in test [3] it was -8%; in test [4], -22.9%; in test [5], 15.5%; in test [6] it was -14.9%.
As for `O=C(O)c1ccccc1SC(Sc1ccccc1C(=O)O)c1ccccc1`, the growth inhibition was -11.8% in test [1]; -10.7% in test [2]; -2.35% in test [3]; -7.85% in test [4]; 12.1% in test [5]; 10.6% in test [6].

The values above are taken from PubChem BioAssay (NCI).
